Results reported in PubChem BioAssay AID2732 (Emory University Molecular Libraries Screening Center, 2010).
Among all 220,000 compounds or so, about 8,200 (3.7%) were called active.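 Rule for the calls: active = compounds that reduced the stress-induced luciferase reporter signal by more than about 70% of percent inhibition (limit read from the data); inactive = the rest.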 The full list was thinned out, with actives kept by preference.

Assay: inhibitors of CHOP promoter induction, primary screen, cell-based, unfolded protein response, luciferase reporter (AID 2732);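 note: 0% = tunicamycin plus vehicle and 100% = wells without tunicamycin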
Details: CHO-K1 CHOP-promoter luciferase, tunicamycin-induced, 15-18 h; at 10 µM; active compounds read high

| Compound | inhibition |
| --- | --- |
| C=CCSc1nc(N)cc(=O)[nH]1 | 14.8% (inactive) |
| CCOC(=O)c1cnc(-c2ccccc2)nc1Oc1ccc(C)cc1 | 16.8% (inactive) |
| c1ccc(C2c3[nH]c4ccccc4c3CCN2Cc2cccn2-c2cccnc2)nc1 (centres undefined) | -19.1% (inactive) |
| CC(NC(=O)c1cc(-c2ccccc2)on1)c1ccccc1 (centres undefined) | 58.1% (inactive) |
| CCOC(=O)N1CCN(CC(=O)Nc2cc(C)nn2-c2nc3ccccc3s2)CC1 | -20.6% (inactive) |
| COc1ccc(F)cc1S(=O)(=O)N1CCCCC1 | 10.6% (inactive) |
| O=c1c2ccccc2c(-c2ccc(Br)cc2)nn1Cc1ccccc1 | 36.9% (inactive) |
| CCOC(=O)c1ccc(NC(=O)c2nc[nH]c2C(=O)N[C@@H](CCCCNC(=O)OC(C)(C)C)C(=O)OC(C)(C)C)cc1 | 44.5% (inactive) |
| Cc1ccc(C)c2[nH]c(=O)c(CN(Cc3cccnc3)C(=S)NCc3ccco3)cc12 | 2.47% (inactive) |
| NC(=O)NC(=O)CSc1nc2cc([N+](=O)[O-])ccc2n1-c1cccc(C(F)(F)F)c1 | 76.3% (active) |
| CCOc1ccc2c(c1)C(c1ccc(C)cc1)=NNC(c1ccc(C)cc1)=N2 | 37.2% (inactive) |
| Nc1nc(SCCOc2ccccc2)n[nH]1 | -32% (inactive) |
| CC(C)n1c(CN2CCN(Cc3ccccc3)CC2)nc2ccccc21 | -0.64% (inactive) |
| COc1cc(/C=N/NC(=O)Nc2ccccc2)ccc1OCCOc1ccccc1C | 104% (active) |
| CNC1(c2nnnn2-c2c(C)cccc2C)CCOC(C)(C)C1 (centres undefined) | 1.67% (inactive) |
| COC(=O)C1=C(C)N(C)C(=S)NC1c1ccccc1 (centres undefined) | -6.17% (inactive) |
| COc1ccc2c(CC(=O)OCC(=O)NC(N)=O)coc2c1 | 8.09% (inactive) |
| Oc1ccc(/C=N/N(Cc2ccccc2)c2ccccc2)cc1 | 97.5% (active) |
| Cc1nc2cc(NC(=O)Nc3cccc(F)c3)ccc2n1C | -0.84% (inactive) |
| C=CC(COCc1ccccc1)N(Cc1ccccc1)S(=O)(=O)c1ccccc1Br (centres undefined) | 13.4% (inactive) |

| Compound | inhibition |
| --- | --- |
| COc1cc(N2C(=O)CC3(CCCC3)CC2=O)cc(OC)c1OC | -7% (inactive) |
| CCOC(=O)c1cn[nH]c1NC(=S)Nc1ccccc1 | -6.82% (inactive) |
| CC(NC(=O)C(C)(C)C)C(c1cccs1)N1CCN(Cc2ccccc2)CC1 (centres undefined) | -20.7% (inactive) |
| COCCNC(=S)N1CCN(C)CC1 | -18.1% (inactive) |
| Cc1cccc(NC(=O)Nc2cccc(Oc3c(F)c(F)c(F)c(F)c3F)c2)c1 | 97.1% (active) |
| O=C(Cn1cc(C(F)(F)F)ccc1=O)N/N=C/c1ccc(Cl)cc1Cl | 104% (active) |
| COc1ccc(CN(Cc2ccc(OC)cc2)C(=O)c2cccs2)cc1 | -9.17% (inactive) |
| COc1ccc(Cn2cccc(NC(=O)Nc3ccc(C#N)cc3)c2=O)cc1 | 62.7% (inactive) |
| Cc1nc2nc(SCC(=O)c3ccccc3)[nH]c2cc1Br | -0.2% (inactive) |
| COc1cc(/C=C2/C(=O)ON=C2C)ccc1OCc1cccc(F)c1 | 104% (active) |
| C=CCNC(=O)CSc1nc2scc(-c3ccco3)c2c(=O)n1CC=C | -19.4% (inactive) |
| CC(=O)N1CC[n+]2c(-c3ccc([N+](=O)[O-])cc3)csc21 | -3.95% (inactive) |
| Cc1ccc(Cn2c(NC(=O)c3ccco3)nc3ccccc32)cc1 | 80.3% (active) |
| Cc1nnc(SCc2cc(=O)[nH]c(N3CCN(Cc4ccccc4)CC3)n2)s1 | 39.7% (inactive) |
| Cc1ccccc1NC(=O)NCc1ccco1 | -12.4% (inactive) |
| COc1cccc(-c2cnc(OC(C)(C)C)nc2OC(C)(C)C)c1 | 91.8% (active) |
| O=C(c1ccc(CSc2ccccc2)cc1)N1CCCCCC1 | 23.8% (inactive) |
| CN1CCN(C2=NCCO2)CC1 | 2.43% (inactive) |
| CC(=O)N1CCN(C(=O)Nc2cccc(C(F)(F)F)c2)CC1 | 26.5% (inactive) |
| CC(=O)Nc1cccc([N+](=O)[O-])c1 | 13.9% (inactive) |

| Compound | inhibition |
| --- | --- |
| Cc1[nH]n(-c2ccccc2)c(=O)c1N=Nc1ccccc1C(=O)N1CCCCC1 | 59.1% (inactive) |
| O=C(Nc1sc2c(c1-c1nc3ccccc3[nH]1)CCCC2)C1CC1 | 80.4% (active) |
| Clc1ccc(Cc2nnc(-c3cccs3)o2)cc1 | -8.41% (inactive) |
| CC(=O)N1CCN(CC(=O)Nc2ccc(SC(F)F)cc2)CC1 | 16.9% (inactive) |
| Cc1cccc(C)c1Nc1c(-c2ccccc2O)nc2ncccn12 | 6.71% (inactive) |
| O=C(C(Cc1ccccc1)n1cccc1)N1CCN(C2CCCCC2)CC1 (centres undefined) | 72.6% (active) |
| Cc1ccc(/C=N/NC(=O)CN2CCN(Cc3ccccc3)CC2)s1 | 13.5% (inactive) |
| O=C(O)C1CC=CCC1C(=O)Nc1ccccc1C(=O)N1CCN(c2ccccc2)CC1 (centres undefined) | 12.7% (inactive) |
| COCCN(CCOC)C(=S)Nc1ccccc1Cl | 15.1% (inactive) |
| CCCCOc1ccc(-c2ncc(C(=O)OCC)c(N)n2)cc1 | 87.4% (active) |
| O=c1cc(N2CCN(Cc3ccccc3)CC2)c(-c2ccccc2)n[nH]1 | 26.9% (inactive) |
| CC(Oc1ccc(Cl)cc1)C(=O)OCC(=O)Nc1ncc(Cl)cc1Cl (centres undefined) | 2.69% (inactive) |
| O=C(Nc1nc2ccc(S(=O)(=O)N3CCCC3)cc2s1)C1CCCO1 (centres undefined) | 9.58% (inactive) |
| CN(c1ccccc1)S(=O)(=O)c1ccc(Cl)c(C(=O)OCC(=O)NCc2ccco2)c1 | 29.9% (inactive) |
| CC(C)(C)n1cnnc1Sc1ccc([N+](=O)[O-])cn1 | 12.9% (inactive) |
| CCN(CC)S(=O)(=O)c1ccc(C)c(NC(=O)COc2ccc(Br)cc2Cl)c1 | 88% (active) |
| Cc1cc(NC(=O)CSc2nc3c(cc2C#N)CCCCC3)no1 | -14.1% (inactive) |
| CCCNC(=O)c1c(N)n(-c2ccc(S(N)(=O)=O)cc2)c2nc3ccccc3nc12 | -1.19% (inactive) |
| O=C(N/N=C\c1cc(Br)c(Br)o1)C1COc2ccccc2O1 (centres undefined) | 6.22% (inactive) |
